Measured values published in PubChem BioAssay (NCATS).
Where “and” joins values, the source holds several entries; their conditions need not be identical. Equal entries are not always repeated. Results filed as inconclusive are left out. Calls of active or inactive are those of the source. Calls follow the shape of the dose curve; as a rule, active = well fitted activation curve with a large enough effect; inconclusive = small, poorly fitted or top-dose-only effect; inactive = no such curve, though single readings can be large or run the other way.

These compounds were tested against Cellular tumor antigen p53 (Homo sapiens) (UniProt P04637) (assay: Primary qHTS for small molecule compounds that upregulate eGFP-tagged delta133p53alpha (in N-terminal) cells. (AID 2060322; also: nearly all actives have a fitted effect of over 75% in size;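 as to activation: series mostly up to about 56 µM; 0% = DMSO vehicle and 100% = reference activator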)). Conditions: NCI-H358 eGFP-delta133p53alpha fluorescence, 24 h; activation: hits give high values.
Sequence of Cellular tumor antigen p53 (Homo sapiens) (P04637 whole entry, looked up): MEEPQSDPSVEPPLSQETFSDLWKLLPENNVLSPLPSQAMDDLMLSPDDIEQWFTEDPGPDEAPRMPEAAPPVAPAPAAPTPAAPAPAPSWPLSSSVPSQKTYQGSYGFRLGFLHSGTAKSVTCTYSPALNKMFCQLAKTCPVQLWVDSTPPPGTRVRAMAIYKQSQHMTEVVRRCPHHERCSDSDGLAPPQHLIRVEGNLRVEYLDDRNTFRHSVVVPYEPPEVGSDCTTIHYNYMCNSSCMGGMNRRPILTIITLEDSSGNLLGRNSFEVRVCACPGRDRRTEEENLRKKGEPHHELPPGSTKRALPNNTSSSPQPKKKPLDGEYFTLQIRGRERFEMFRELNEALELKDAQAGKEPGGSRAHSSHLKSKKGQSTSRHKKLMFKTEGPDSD
Method in brief: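 NCI-H358 cells pre-induced 24 h with 10 ng/ml doxycycline to express N-terminal eGFP-delta133p53alpha, then dosed 24 h at 37C without doxycycline; fixed, Hoechst-stained, GFP intensity by laser scanning cytometry, normalized to DMSO (0%) and 57.5 uM 5-azacytidine (100%).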
Potency is read from the fitted curve at half-maximal effect.

With `C/C(=C(\CCOP(=O)(O)O)SC(=O)c1ccccc1)N(C=O)Cc1cnc(C)nc1N` as the compound, how does the activation read?
The activation was -11.7% (inactive).

`Cc1nc2n(c(=O)c1CCN1CCC(C(=O)c3ccc(F)cc3)CC1)CCS2` was tested. Which activation did it give?
The activation was 23.2% (inactive).

How did the activation turn out when `C=CC[N+]1([C@H]2C[C@H]3[C@@H]4CC[C@H]5C[C@H](O)[C@@H](N6CCOCC6)C[C@]5(C)[C@@H]4CC[C@]3(C)[C@H]2OC(C)=O)CCCC1` was run?
The activation was 4.45% (inactive).

Which activation does the source give for `CN1N=C(C(N)=O)CCC1=O` here?
Its activation is -6.21% (inactive).

How did the activation turn out when `CC(C)(C)c1cc(C=O)cc(C(C)(C)C)c1O` was run?
Its activation is -16.4% (inactive).

`Nc1ccc(S(=O)(=O)NC(=O)c2ccccc2)cc1` was tested. Which activation did it give?
The activation was 5.08% (inactive).

Which activation does the source give for `CCOC(=O)[C@H](CCc1ccccc1)N[C@@H](C)C(=O)N1Cc2ccccc2C[C@H]1C(=O)O` here?
Its activation is 17.6% (inactive).

Which activation does the source give for `O=C1c2ccccc2C(=O)C1c1ccc(Br)cc1` here?
Its activation is -22% (inactive).

`Cc1cccc(C)c1NC(=O)CN1CCCCCC1` was tested. Which activation did it give?
The activation was 6.69% (inactive).

With `C=C1C[C@H]2[C@@H]3C=C(C)C4=CC(=O)CC[C@]4(C)[C@H]3CC[C@]2(C)[C@@]1(OC(C)=O)C(C)=O` as the compound, how does the activation read?
The activation was -0.837% (inactive).

With `CC=C(C)C(=O)O[C@H]1C(C)=C[C@]23C(=O)[C@@H](C=C(CO)[C@@H](O)[C@]12O)[C@H]1[C@@H](C[C@H]3C)C1(C)C` as the compound, how does the activation read?
Its activation is 20.2% (inactive).

For `C=CCSCC1Nc2cc(Cl)c(S(N)(=O)=O)cc2S(=O)(=O)N1` (stereo not given), which activation is on record?
The activation was -36.8% (inactive).

With `COC(=O)N[C@H](C(=O)N[C@@H](Cc1ccccc1)[C@@H](O)CN(Cc1ccc(-c2ccccn2)cc1)NC(=O)[C@@H](NC(=O)OC)C(C)(C)C)C(C)(C)C` as the compound, how does the activation read?
The activation was -2.82% (inactive) and 23.4% (inactive).

How did the activation turn out when `C[C@@]12CCC[C@H]1[C@@H]1CC[C@H]3C[C@@H](O)CC[C@]3(C)[C@H]1CC2` was run?
Its activation is -12.6% (inactive).

For `CN1CCN(C2=Nc3cc(F)ccc3Cc3ccccc32)CC1`, which activation is on record?
The activation was -11.9% (inactive).

Which activation does the source give for `O=C(C=Cc1ccc(O)cc1)c1ccc(O)cc1O` here?
Its activation is -12.8% (inactive).

`O=C1c2ccccc2C(=O)c2c1ccc(O)c2O` was tested. Which activation did it give?
The activation was -14.2% (inactive).

With `Clc1ccc2c(c1)Nc1ccccc1S2` as the compound, how does the activation read?
The activation was 20.9% (inactive).

`CC(C)C(=O)Nc1cccc(C2CN3CCSC3=N2)c1` (stereo not given) was tested. Which activation did it give?
Its activation is 6.69% (inactive).

For `CC(C)Nc1cccnc1N1CCN(C(=O)c2cc3cc(NS(C)(=O)=O)ccc3[nH]2)CC1`, which activation is on record?
Its activation is -10.7% (inactive).

With `Oc1ccccc1` as the compound, how does the activation read?
The activation was -1.69% (inactive).

For `CCC(C(=O)O)c1ccc(N2Cc3ccccc3C2=O)cc1` (stereo not given), which activation is on record?
Its activation is 18.6% (inactive).

For `Cn1cc(C=CC(=O)c2cccc(F)c2)cc1C=CC(=O)NO`, which Potency is on record?
The Potency was 38.5 µM (active).

Which Potency does the source give for `Nc1ccccc1N` here?
Its Potency is 17.8 µM (active).

`Nc1ccc(C(=O)NCC(=O)O)cc1` was tested. Which activation did it give?
The activation was -8.47% (inactive).

With `CN1CC(=O)NC1=N` as the compound, how does the activation read?
Its activation is -5.08% (inactive).

`CC1(C)[C@@H]2CC[C@@]1(C)C(=O)C2` was tested. Which activation did it give?
The activation was -0.837% (inactive).

For `O=C1OC2(c3ccccc31)c1cc(I)c(O)c(I)c1Oc1c2cc(I)c(O)c1I`, which activation is on record?
Its activation is -36.8% (inactive).

With `COC(=O)C1=C(C)NC(C)=C(C(=O)OCCc2ccc(N3CCN(C(c4ccccc4)c4ccccc4)CC3)cc2)C1c1cccc([N+](=O)[O-])c1` (stereo not given) as the compound, how does the activation read?
The activation was -15.9% (inactive).

`CCn1c(-c2nc3cc(C(=O)N4CCC[C@@H](N)C4)cc(OC)c3n2C)cc2ccccc21` was tested. Which activation did it give?
The activation was -14.5% (inactive).

How did the activation turn out when `O=C1NC(=O)C(=Cc2cccc(C(F)(F)F)c2)S1` was run?
Its activation is 2.49% (inactive).

For `CO[C@@H]1[C@@H](OC)[C@H](C)[C@@](O)(CC(=O)O)O[C@H]1[C@H](C)[C@H]1O[C@@]2(CC[C@@](C)([C@H]3CC[C@@](C)([C@@H]4O[C@@H]([C@H]5O[C@](C)(O)[C@H](C)C[C@@H]5C)C[C@@H]4OC4C[C@H](OC)[C@@H](OC)[C@H](C)O4)O3)O2)C[C@H](O)[C@H]1C` (stereo not given in full), which Potency is on record?
The Potency was 8.71 µM (active).

How did the activation turn out when `O=C(CCBr)N1CCN(C(=O)CCBr)CC1` was run?
Its activation is 20.9% (inactive).

How did the activation turn out when `CCNC(=O)CCCC=CC[C@@H]1[C@H](C=CC(O)CCc2ccccc2)[C@@H](O)C[C@@H]1O` (stereo not given in full) was run?
Its activation is -2.33% (inactive).

For `CC(=O)Oc1ccc(C)cc1`, which activation is on record?
Its activation is -17.5% (inactive).

`Cc1ccc(S(=O)(=O)NC(=O)NC2CCCC2)cc1` was tested. Which activation did it give?
Its activation is 23.2% (inactive).

With `CC(C)N1[N]C(=C2C=c3cc(O)ccc3=N2)c2c(N)ncnc21` as the compound, how does the activation read?
Its activation is 11.7% (inactive).

How did the activation turn out when `NCCNc1cccc2ccccc12` was run?
Its activation is 24.3% (inactive).

For `COc1cc(C)c(Cc2cnc(N)nc2N)cc1OC`, which activation is on record?
The activation was -6.69% (inactive).

For `O=c1[nH]c(=O)n([C@H]2O[C@H](CO)[C@@H](O)[C@@H]2O)cc1/C=C\Br`, which activation is on record?
The activation was 3.35% (inactive).
